FAK inh – blocks human focal adhesion kinase activity; Q05397; biochemical FAK kinase activity assay; inhibition, %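 (tested at 7 µM)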; 0.84% of 97,000 active; AID 727; in the data active = inhibition above about 19%;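 also: 0% = DMSO and 100% = reference compound high control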
Target sequence (Q05397 whole entry, looked up): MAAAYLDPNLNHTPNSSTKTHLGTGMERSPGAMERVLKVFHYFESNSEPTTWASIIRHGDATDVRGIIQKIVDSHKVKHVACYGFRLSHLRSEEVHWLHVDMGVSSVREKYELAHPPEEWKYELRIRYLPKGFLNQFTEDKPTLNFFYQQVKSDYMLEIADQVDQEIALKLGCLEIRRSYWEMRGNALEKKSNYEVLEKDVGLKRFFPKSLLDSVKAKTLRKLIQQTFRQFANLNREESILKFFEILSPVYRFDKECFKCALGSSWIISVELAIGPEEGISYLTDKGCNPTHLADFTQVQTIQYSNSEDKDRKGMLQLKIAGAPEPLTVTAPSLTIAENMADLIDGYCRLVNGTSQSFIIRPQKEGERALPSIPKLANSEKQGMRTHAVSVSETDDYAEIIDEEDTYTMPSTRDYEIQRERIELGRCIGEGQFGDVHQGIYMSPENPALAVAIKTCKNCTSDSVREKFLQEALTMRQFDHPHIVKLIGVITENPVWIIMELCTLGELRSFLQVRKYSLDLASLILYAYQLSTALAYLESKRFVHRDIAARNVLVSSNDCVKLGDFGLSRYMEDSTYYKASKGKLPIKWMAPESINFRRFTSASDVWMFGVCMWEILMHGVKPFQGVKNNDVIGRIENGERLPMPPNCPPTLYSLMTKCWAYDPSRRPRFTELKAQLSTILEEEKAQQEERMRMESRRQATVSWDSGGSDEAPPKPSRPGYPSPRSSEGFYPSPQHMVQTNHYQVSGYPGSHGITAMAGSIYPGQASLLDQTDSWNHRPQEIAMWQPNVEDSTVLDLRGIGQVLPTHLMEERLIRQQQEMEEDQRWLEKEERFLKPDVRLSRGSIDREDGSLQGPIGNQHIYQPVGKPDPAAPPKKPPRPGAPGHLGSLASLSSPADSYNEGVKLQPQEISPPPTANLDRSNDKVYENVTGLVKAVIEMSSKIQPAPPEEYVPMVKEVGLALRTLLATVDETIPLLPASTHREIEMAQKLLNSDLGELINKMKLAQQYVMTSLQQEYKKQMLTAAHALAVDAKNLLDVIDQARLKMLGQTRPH
TNAP act mid DEA – activates human TNAP at intermediate phosphate acceptor concentration. 64,000 tested, under 10 active. activation factor at 20 µM. purified TNAP, CDP-star luminescence, 100 mM DEA, 30 min; hits give high values; scale: 0 levamisole-inhibited, 1 vehicle-only enzyme;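 active = activation factor of at least 2 at 20 µM, relative to controls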
Phagocytosis inh – inhibitors of macrophage phagocytosis; J774A.1 macrophage IgG-bead phagocytosis, imaging; inhibition, % at 5 µM; 0.07% of 110,000 active; AID 1029;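 active = inhibition above the mean of the plate negative controls plus 5 SD, cut at about 13% in these data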;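 also: phagocytic index as fraction of beads internalized from green versus red external bead signal; plate controls were DMSO negative control for no effect and cytochalasin-D positive control for full effect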
CD11b adhes inh – blocks human CD11b/CD18 adhesion to fibrinogen. P05107+P11215. K562 CD11b/CD18 adhesion to fibrinogen, ATPlite luminescence; Mn2+ added to activate the integrin. inhibition, % at 10 µM. 0.54% of 93,000 active. AID 1497;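 active = primary inhibition of 50% or more at 10 µM, then 40% or more on retest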
Mac1 fbg enh – increases human CD11b/CD18 adhesion to fibrinogen; 0.07% of 93,000 active; K562 CD11b/CD18 adhesion to fibrinogen, ATPlite luminescence; activation, % at 10 µM;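 active = 10 µM primary screen giving 50% or more activity, confirmed by 40% or more on retest at that dose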
Active calls of the source: *; . = no result shown; + = active, no number; [ ] = another dose, or the depositor's remark. Most compounds without a hit are left out; they make up all but 0.96% or so of the library.

SMILES | FAK inh | TNAP act mid DEA | Phagocytosis inh | CD11b adhes inh | Mac1 fbg enh
CN(Cc1cccs1)c1ncnc2sccc12 | 12 | 0.9 | 3 | 89* | -8
O=C(c1ccc(Cl)cc1)N1CCC(O)(CSc2ccc(Cl)cc2)CC1 | -9 | . | . | . | .
Cc1c(Cc2ccccc2)sc(NC(=O)c2ccco2)c1C(N)=O | 25* | . | . | . | .
c1nc(N2CCCC2)c2[nH]cnc2n1 | 34* | . | . | . | .
CCOC(=O)c1c(NC(=S)NC(=O)c2ccc(Cn3cc(Cl)cn3)o2)sc2c1CCC(C)C2 (centres undefined) | -4 | . | 0 | -2 | 201*
COc1cc2nc(CN3CCN(c4ncc(C(F)(F)F)cc4Cl)CC3)[nH]c(=O)c2cc1OC | . | 1 | -1 | 51 | 0
CCCCNC(=O)C1C2C=CC(C2)C1C(=O)O (centres undefined) | . | . | -4 | . | .
CCCN1C=CC(=C2C(=O)c3ccccc3C2=O)C=C1 | . | 0.8 | 1 | 95* | -10
CCN=c1scc(-c2ccc3c(c2)NC(=O)CO3)n1N=C1CCCC1 | 1 | 1 | 0 | 98* | -8
Cc1cccc(N2CCN(C(=O)c3c(C)nn(Cc4ccccc4Cl)c3C)CC2)c1C | 2 | . | 5 | 52* | -4
Cc1ccc(S(=O)(=O)C(C#N)c2nc3ccccc3nc2N2CCCCC2)cc1 (centres undefined) | . | 0.9 | -1 | 27 | -4
COC(=O)c1cc(NC(=O)c2ccc(Cn3cc(Cl)cn3)o2)cc(C(=O)OC)c1 | -4 | 0.9 | -1 | -3 | 76
C/C(=N\O)C(=O)NCCN(C)C | . | . | -9 | . | .
CC(C)c1noc2ncc(C(=O)c3cc(Cl)cc(Cl)c3O)cc12 | -5 | . | . | 95* | -11
COc1nccnc1NS(=O)(=O)c1ccc(NS(=O)(=O)c2ccc(NC(C)=O)cc2)cc1 | 0 | . | . | 68* | -2
COc1cccc(NC(=O)N2CCN(Cc3nc4ccccc4c(=O)[nH]3)CC2)c1 | . | 0.9 | . | . | .
CSc1nc(SCC(=O)NCc2ccco2)c2c3c(sc2n1)CN(C)CC3 | 22* | 0.9 | . | . | .
c1ccc2c(CCNc3ncnc4nc[nH]c34)cccc2c1 | 21* | . | . | . | .
CC1CCN(c2nc3ccc(C(=O)N4CCN(Cc5ccc6c(c5)OCO6)CC4)cc3s2)CC1 | -2 | . | 0 | 56* | -4
Oc1ccccc1/C=N/Nc1cc(N2CCCC2)nc(N2CCCC2)n1 | . | . | 0 | . | .
CCCn1c(C)nc2c(c1=O)c1nc3ccccc3nc1n2CCC1=CCCCC1 | 4 | 0.9 | -2 | 0 | 62*
O=C(Nc1ccccc1)Nc1cc(Cl)cc(Cl)c1 | 5 | . | -1 | 56* | -4
CC(/C=N/Nc1nc(C)cc(C)n1)=C\c1ccc(C(C)C)cc1 | . | . | -1 | . | .
CCCCCc1ccc(CC(=O)Nn2c(C)nc3ccccc3c2=O)cc1 | -2 | . | 0 | 88* | -3
COc1ccccc1NC(=O)CSc1nc2n[nH]c(C)c2c(=N)n1-c1ccccc1Cl | 21* | . | . | . | .
SMILES | FAK inh | TNAP act mid DEA | Phagocytosis inh | CD11b adhes inh | Mac1 fbg enh
CCOc1ccc(/C=N/NC(=O)c2cc(-c3ccco3)nc3ccccc23)cc1 | . | . | -6 | . | .
CN(CCCC(=O)Nc1ccncc1)S(=O)(=O)c1ccc(Cl)cc1 | 7 | 0.9 | 2 | 50* | -6
Cc1ccc(C(=O)C[n+]2cc(-c3ccc(C)cc3)n3c2CCCCC3)cc1 | 5 | . | 2 | 54* | -6
CCOc1cc(/C=C2\C(=O)N(c3ccc(C(N)=O)cc3)N=C2C)ccc1OC(=O)c1cccs1 | 5 | . | 0 | 8 | 81*
Cc1sc2ncnc(NCC3(N4CCOCC4)CCCCC3)c2c1C | 2 | . | 1 | 52 | 0
Cc1snc(S(=O)(=O)/C(C#N)=N/Nc2cccc(C(F)(F)F)c2)c1C#N | -6 | . | 0 | 90* | -6
O=[N+]([O-])c1cc(S(=O)(=O)Nc2cccc(C(F)(F)F)c2)ccc1-n1nnc2ccccc21 | -1 | . | . | 95* | -7
CCOC(=O)COc1ccc(S(=O)(=O)NCc2ccncc2)cc1 | 0 | 0.9 | 1 | 80 | -9
CCCc1cc(C(N)=O)c(NC(=O)C2CCCO2)s1 (centres undefined) | 1 | 1 | -1 | . | .
COc1ccccc1NC(=O)CSc1c2c(nc3ccccc13)CCC2 | . | . | -12 | . | .
COCCn1c(C)cc(C2=NNC(=Nc3ccc(OC)cc3)SC2)c1C | -4 | . | . | 23 | 81*
COc1ccccc1C1C2=C(N=C3SCC(=O)N31)c1ccccc1CC2 (centres undefined) | 9 | 1 | 1 | 8 | -4
Cc1nc2ccc(NS(=O)(=O)c3ccc4c(c3)OCCO4)cc2s1 | 0 | . | -3 | 102* | -10
Cc1ccc(-c2nc(N/N=C/c3cccc([N+](=O)[O-])c3)c3ccccc3n2)cc1 | 5 | . | . | . | .
CCC(=O)Nc1cc(C(=O)O)ccc1S(=O)(=O)c1ccc(C)cc1 | . | . | -3 | . | .
CCOC(=O)c1cccc(C(=O)OCC)n1 | 2 | 1 | . | . | .
CCc1cccc(NC(=O)CN(c2ccc(OC)cc2)S(=O)(=O)c2c(C)n[nH]c2C)c1 | 2 | 1 | 1 | -9 | 2
CCOc1cc(C(=S)N2CCOCC2)ccc1OS(=O)(=O)c1ccc(NC(C)=O)cc1 | -2 | . | . | 88* | -10
CC(Oc1ccc(Cl)cc1Cl)C(=O)Nc1ccncc1 (centres undefined) | 6 | 0.9 | -1 | 57* | -4
COC(=O)c1nn(-c2ccccc2)c(=O)cc1Oc1ccccc1 | 0 | . | -1 | -6 | 3
CSc1nc(-c2ccccc2)nc(SC)c1C(C)=O | 1 | 0.9 | 7 | 2 | 10
CCc1nnc(NC(=O)C(C)N2C(=O)C3C4C=CC(C4)C3C2=O)s1 (centres undefined) | 3 | 0.9 | 0 | -10 | -4
O=C(CSc1ccc2ccccc2c1)Nc1ccncc1 | -1 | . | -1 | 86* | -5
O=C(Nc1ccc(F)cc1)c1ccc(CSc2ccccc2)o1 | . | . | -11 | 97* | -10
COc1ccc(CCNc2nc(-c3cccnc3)cs2)cc1OC | 5 | . | . | . | .
SMILES | FAK inh | TNAP act mid DEA | Phagocytosis inh | CD11b adhes inh | Mac1 fbg enh
O=C(NCCc1ccccc1)C1CCCN1C(=O)Nc1ccc(F)cc1 (centres undefined) | . | 1 | -1 | -3 | 0
Cc1ccc(S(=O)(=O)Nc2ccc3nc(C)sc3c2)cc1 | -10 | . | 0 | 47 | -8
CC(Oc1ccc(Cl)cc1Cl)C(=O)Nc1cccnc1 (centres undefined) | 0 | . | . | . | .
Cc1noc(C)c1CSCC(=O)N1CCN(c2ccc(F)cc2)CC1 | 0 | 0.9 | -1 | 22 | 0
CSc1nc(N)nc(SCC(=O)CC(=O)OC(C)C)c1C#N | 9 | 0.8 | 38*[artifact] | -19 | 2
COc1ccc(-c2nn(-c3ccccc3)cc2C(=O)OCC(=O)c2ccc(C)c([N+](=O)[O-])c2)cc1 | . | . | -10 | . | .
Cc1cc(C)n(CCc2nc3c4ccccc4nc(SCc4ccc(C#N)cc4)n3n2)n1 | . | 0.9 | . | . | .
CC(/C=C1\SC(=S)N(CCCC(=O)Nc2ccc(C(=O)O)c(O)c2)C1=O)=C\c1ccccc1 | . | . | -4 | 3 | 86*

Screening results as filed in PubChem.
